# Experimental data: PubChem BioAssay
# Calls of active or inactive are those of the source. Unless noted, the rule behind the calls is not given here.
# Legend:
# [1] = compounds binding Alexa647 anti-His antibody – biochemical, small-molecule microarray, 635 nm fluorescence, artefact control for SMM control protein annotation, primary screen (AID 1128); settings: higher = more signal;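 note: score merges feature fluorescence with signal-to-noise for each printed compound spot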
# [2] = test system: Human papillomavirus type 1a E7 protein (residues 1-88); test: HPV1a E7 small-molecule binders, primary screen, biochemical, small-molecule microarray, residues 1-88, 635 nm (AID 1129); settings: small-molecule microarray binding, fluorescence 635 nm; higher = more signal
# [3] = target: Focal adhesion kinase 1 (Homo sapiens) (UniProt Q05397); test: PTK2 protein binding on printed compound slides – biochemical, small-molecule microarray, 635/667 nm fluorescence, BSA, DTT, primary screen (AID 1130); settings: 635 nm fluorescence, higher = more signal;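 note: composite of spot emission at 667 nm and signal to noise over triplicate slides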
# [4] = test system: Fibrinogen (Alexa647-labelled); test: Alexa647-fibrinogen binding to printed small molecules – biochemical, small-molecule microarray, 635/667 nm fluorescence, artefact control for SMM control-protein annotation, profiling panel (AID 1131); settings: fibrinogen-A647 binding fluorescence, higher = more signal;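 note: z-score merges 667 nm fluorescence with per-spot signal-to-noise over triplicate slides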
# [5] = target: Follistatin (Homo sapiens) (UniProt P19883); test: FST protein binding to printed compounds – biochemical, small-molecule microarray, 635/667 nm fluorescence, primary screen (AID 1132); settings: 635 nm fluorescence, higher = more signal
# [6] = target: Fibroblast growth factor 2 (Homo sapiens) (UniProt P09038); test: basic fibroblast growth factor binding to printed compounds – biochemical, small-molecule microarray, 635/667 nm fluorescence, primary screen (AID 1133); settings: FGF2, fluorescence 635/667, higher = more signal
# [7] = JC-1 mitochondrial potential readout, lung cancer cells – cell-based, A549, JC-1 fluorescence, basal, 24 h, 100 nL, profiling panel (AID 1138); settings: higher = more signal;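 note: A549 lung adenocarcinoma cells under basal conditions with no added stimulus; test concentration not given here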
# [8] = test system: Lefty1; test: Lefty1 protein binding to printed compounds – biochemical, small-molecule microarray, 635/667 nm fluorescence, primary screen (AID 1139); settings: fluorescence 635/667, higher = more signal
# [9] = test system: wheat germ agglutinin (Triticum aestivum), Alexa647-labelled; test: Alexa647-WGA lectin binding to printed small molecules – biochemical, small-molecule microarray, 635/667 nm fluorescence, artefact control for SMM control-protein annotation, profiling panel (AID 1140); settings: WGA-A647 binding, 635 nm fluorescence, higher = more signal;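 note: score merges 667 nm feature emission with signal to noise over triplicate slides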
# [10] = target: Luciferin 4-monooxygenase (Photinus pyralis) (UniProt P08659); test: inhibition of purified Photinus pyralis luciferase – biochemical, luminescence, purified enzyme, 2006 set, primary screen (AID 1141); settings: purified firefly luciferase, SteadyGlo luminescence, 30 min; higher = more signal, called active from +8 up or from −8 down;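 note: cell-free assay with purified firefly luciferase at 100 ng per well in PBS; test concentration not given here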
# [11] = test system: Wnt5a (protein binding on small-molecule microarray); test: small molecules binding Wnt5a protein – biophysical, small-molecule microarray, 635/667 nm fluorescence, primary screen (AID 1142); settings: 635 nm fluorescence, higher = more signal;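 note: fluorescence read at 667 nm with signal to noise per printed feature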
# [12] = ATP-based viability of Huh7 replicon cells – cell-based, CellTiter-Glo luminescence, basal, 48 h, cytotoxicity control for HCV replication inhibitor project, primary screen (AID 1143); settings: higher = more signal, called active from +8 up or from −8 down;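 note: Huh7 hepatoma cells carrying a hepatitis C replication reporter with no stimulus; test concentration not given here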
# [13] = Pseudomonas biofilm growth suppression – PAO1 strain, BacTiter-Glo luminescence, LB-PBS, primary screen (AID 1144); settings: P. aeruginosa PAO1 biofilm, 12 h, higher = more signal
# [14] = basal CRE-LacZ reporter activity in PC12 – cell-based, unstimulated, primary screen (AID 1145); settings: no forskolin, luminescence, 4.5 h, higher = more signal, called active from +8 up or from −8 down
# [15] = forskolin-driven CRE-LacZ activity in PC12 – cell-based, CRE-LacZ reporter, forskolin-stimulated, primary screen (AID 1146); settings: luminescence, 4.5 h, higher = more signal, called active from +8 up or from −8 down;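 note: PC12 cells with 6xCRE LacZ reporter stimulated by forskolin 10 µM; beta-galactosidase reporter signal reflecting CREB driven transcription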
# [16] = target: Streptavidin (Streptomyces avidinii) (UniProt P22629); test: compounds binding control protein streptavidin – biophysical, small-molecule microarray, 635/667 nm fluorescence, artefact control for SMM compound annotation, primary screen (AID 1147); settings: higher = more signal;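 note: signal reflects streptavidin binding to arrayed compounds as a control protein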
# [17] = probe aInhba binding on compound microarray – biochemical, small-molecule microarray, 635/667 nm fluorescence, primary screen (AID 1148); settings: higher = more signal;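 note: score merges 667nm spot fluorescence with signal-to-noise for antibody binding to printed compounds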
# [18] = target: Torsin-1A (Homo sapiens) (UniProt O14656); test: TOR1A wild-type binding on microarray – cell lysate, small-molecule microarray, lysate, 635/667 nm, primary screen (AID 1149); settings: COS7 hTOR1A-WT lysate, 635 nm fluorescence, higher = more signal
# [19] = target: Torsin-1A (Homo sapiens) (UniProt O14656); test: torsin A mutant lysate binding on microarrays – cell lysate, small-molecule microarray, COS7 lysate, 635/667 nm fluorescence, primary screen (AID 1150); settings: COS7 hTOR1A mutant lysate, 635 nm fluorescence, higher = more signal;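 note: score pools 667 nm emission and signal to noise measuring lysate protein binding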
# [20] = test system: Sonic hedgehog protein (Shh); test: Sonic hedgehog microarray binding compounds – biochemical, small-molecule microarray, 635/667 nm fluorescence, primary screen (AID 1151); settings: 635 nm fluorescence, higher = more signal;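 note: Shh protein binding to compounds spotted on small-molecule microarray slides; score combines spot fluorescence intensity with signal-to-noise across triplicate slides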
# Torsin-1A (Homo sapiens), sequence (O14656 whole entry, looked up): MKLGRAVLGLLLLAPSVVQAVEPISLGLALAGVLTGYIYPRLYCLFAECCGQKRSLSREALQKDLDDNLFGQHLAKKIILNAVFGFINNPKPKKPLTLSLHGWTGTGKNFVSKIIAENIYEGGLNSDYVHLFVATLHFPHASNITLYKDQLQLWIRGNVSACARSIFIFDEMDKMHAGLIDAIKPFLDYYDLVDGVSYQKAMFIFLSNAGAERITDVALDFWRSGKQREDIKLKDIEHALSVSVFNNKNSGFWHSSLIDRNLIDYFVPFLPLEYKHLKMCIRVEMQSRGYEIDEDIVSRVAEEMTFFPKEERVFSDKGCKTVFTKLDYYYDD
# Follistatin (Homo sapiens), sequence (P19883 whole entry, looked up): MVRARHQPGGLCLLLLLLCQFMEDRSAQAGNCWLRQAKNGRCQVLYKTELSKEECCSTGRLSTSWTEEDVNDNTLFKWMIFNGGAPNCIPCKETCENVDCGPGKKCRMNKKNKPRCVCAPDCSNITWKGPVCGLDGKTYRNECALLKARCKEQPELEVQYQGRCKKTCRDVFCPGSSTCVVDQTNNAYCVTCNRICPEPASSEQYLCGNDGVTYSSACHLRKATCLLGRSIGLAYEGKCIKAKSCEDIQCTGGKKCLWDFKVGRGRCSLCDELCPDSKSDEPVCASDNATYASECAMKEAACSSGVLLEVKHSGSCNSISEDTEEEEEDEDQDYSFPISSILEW
# Focal adhesion kinase 1 (Homo sapiens), sequence (Q05397 whole entry, looked up): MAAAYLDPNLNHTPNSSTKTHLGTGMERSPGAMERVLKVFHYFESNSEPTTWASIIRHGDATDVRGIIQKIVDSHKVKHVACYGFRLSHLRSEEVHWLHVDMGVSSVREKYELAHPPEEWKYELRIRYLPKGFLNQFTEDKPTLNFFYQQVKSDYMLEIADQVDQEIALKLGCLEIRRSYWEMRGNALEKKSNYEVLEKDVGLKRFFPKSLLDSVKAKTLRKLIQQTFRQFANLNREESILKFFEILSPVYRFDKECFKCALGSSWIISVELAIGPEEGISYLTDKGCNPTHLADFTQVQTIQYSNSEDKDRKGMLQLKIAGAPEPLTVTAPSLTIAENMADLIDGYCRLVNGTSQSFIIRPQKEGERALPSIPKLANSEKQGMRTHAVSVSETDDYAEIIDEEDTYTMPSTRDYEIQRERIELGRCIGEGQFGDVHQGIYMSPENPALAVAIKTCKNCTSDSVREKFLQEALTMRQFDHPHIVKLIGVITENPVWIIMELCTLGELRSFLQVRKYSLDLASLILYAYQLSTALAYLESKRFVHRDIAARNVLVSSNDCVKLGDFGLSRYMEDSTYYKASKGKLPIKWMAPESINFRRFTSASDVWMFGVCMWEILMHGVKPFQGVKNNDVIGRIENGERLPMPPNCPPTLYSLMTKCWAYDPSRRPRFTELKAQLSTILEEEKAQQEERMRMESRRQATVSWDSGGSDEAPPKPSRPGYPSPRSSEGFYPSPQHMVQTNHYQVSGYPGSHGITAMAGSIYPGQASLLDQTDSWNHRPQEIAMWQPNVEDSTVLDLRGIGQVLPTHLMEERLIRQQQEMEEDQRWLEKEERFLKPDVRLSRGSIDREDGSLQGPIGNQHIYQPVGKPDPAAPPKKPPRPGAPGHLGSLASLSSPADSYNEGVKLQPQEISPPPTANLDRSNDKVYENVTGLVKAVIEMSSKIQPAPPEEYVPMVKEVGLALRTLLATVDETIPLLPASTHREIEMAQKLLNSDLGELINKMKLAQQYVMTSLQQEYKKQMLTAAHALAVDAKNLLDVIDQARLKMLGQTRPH
# Streptavidin (Streptomyces avidinii), sequence (P22629 whole entry, looked up): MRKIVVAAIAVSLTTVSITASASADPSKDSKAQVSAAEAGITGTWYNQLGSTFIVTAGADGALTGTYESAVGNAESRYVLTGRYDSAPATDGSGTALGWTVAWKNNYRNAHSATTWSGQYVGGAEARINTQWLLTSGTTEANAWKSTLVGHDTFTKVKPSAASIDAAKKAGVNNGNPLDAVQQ
# Fibroblast growth factor 2 (Homo sapiens), sequence (P09038 whole entry, looked up): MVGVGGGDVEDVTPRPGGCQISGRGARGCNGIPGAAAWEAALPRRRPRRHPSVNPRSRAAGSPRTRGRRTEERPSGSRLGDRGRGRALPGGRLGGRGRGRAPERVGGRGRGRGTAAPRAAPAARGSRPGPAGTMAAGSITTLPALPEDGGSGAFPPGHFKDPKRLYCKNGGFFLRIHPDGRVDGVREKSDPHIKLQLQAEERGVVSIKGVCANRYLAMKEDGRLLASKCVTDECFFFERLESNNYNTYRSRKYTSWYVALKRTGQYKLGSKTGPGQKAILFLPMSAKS
# Luciferin 4-monooxygenase (Photinus pyralis), sequence (P08659 whole entry, looked up): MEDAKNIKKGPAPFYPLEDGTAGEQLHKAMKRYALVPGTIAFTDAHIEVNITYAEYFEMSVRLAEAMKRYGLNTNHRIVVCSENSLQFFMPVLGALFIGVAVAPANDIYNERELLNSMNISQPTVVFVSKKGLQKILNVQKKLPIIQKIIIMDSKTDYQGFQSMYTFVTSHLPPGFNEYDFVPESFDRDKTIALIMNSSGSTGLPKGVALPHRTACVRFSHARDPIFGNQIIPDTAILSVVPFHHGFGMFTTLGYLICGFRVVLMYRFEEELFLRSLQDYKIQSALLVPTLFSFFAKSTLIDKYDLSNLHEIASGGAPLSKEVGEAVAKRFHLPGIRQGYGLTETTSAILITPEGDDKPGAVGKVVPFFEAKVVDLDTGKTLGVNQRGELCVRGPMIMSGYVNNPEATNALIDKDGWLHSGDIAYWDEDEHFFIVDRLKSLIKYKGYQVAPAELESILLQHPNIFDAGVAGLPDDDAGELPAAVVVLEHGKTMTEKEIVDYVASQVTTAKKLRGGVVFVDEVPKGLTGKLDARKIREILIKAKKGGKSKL
Structure (SMILES),composite z-score [1],composite z-score [2],composite z-score [3],composite z-score [4],composite z-score [5],composite z-score [6],z-score [7],composite z-score [8],composite z-score [9],z-score [10],composite z-score [11],z-score [12],z-score [13],z-score [14],z-score [15],composite z-score [16],composite z-score [17],composite z-score [18],composite z-score [19],composite z-score [20]
COCCOC(=O)N1C(=O)[C@@]2(c3cc(C#CCNC(N)=O)ccc31)[C@H](C(N)=O)[C@H]1C(=O)O[C@H](c3ccccc3)[C@H](c3ccccc3)N1[C@@H]2c1ccccc1OCCO,0.193,0.956,0.538,0.834,1.38,1.5,-1.17,0.684,0.403,-1.07 (inactive),0.273,0.406 (inactive),-0.0139 (inactive),-0.465 (inactive),0.0355 (inactive),0.0571,0.183,0.112,0.25,0.878
COc1cccc(C)c1NC(=O)O[C@H]1[C@H](OC(=O)Nc2ccc3c(c2)OCO3)[C@@H](OC(=O)Nc2ccc3c(c2)OCO3)[C@@H](OC)O[C@@H]1CO,0.4,1.25,1.09,0.988,1.28,0.887,-0.588,1.28,1.15,-5.18 (inactive),0.648,-1.19 (inactive),0.0488 (inactive),1.45 (inactive),-0.424 (inactive),1.3,0.0319,1.11,1.19,1.54
Cc1ccc(S[C@]2(C(=O)NC(C)C)CC(=O)N(Cc3cc(C(F)(F)F)cc(C(F)(F)F)c3)[C@@H]2c2ccc(CO)cc2)cc1,-0.254,-0.629,-0.734,-0.983,-1.33,-0.977,0.605,-0.67,0.0491,-0.222 (inactive),0.0368,-0.523 (inactive),0.0139 (inactive),0.0655 (inactive),0.832 (inactive),-1.18,-0.121,-1.86,-1.78,-0.621
[N-]=[N+]=NCc1ccccc1[C@H]1OC(c2ccc(OCCCO)cc2)=N[C@@]1(Cc1ccccc1N=[N+]=[N-])C(=O)NCC(O)CO (stereo not given in full),0.363,1.22,0.566,0.711,1.13,-0.401,0.118,0.194,1.12,-2.09 (inactive),0.462,-3.57 (inactive),0.401 (inactive),0.745 (inactive),-1.22 (inactive),0.9,0.346,0.256,0.301,-0.562
COc1cc2c(cc1O)C(c1cccs1)N(Cc1cc3c(cc1Br)OCO3)CC2 (stereo not given),1.83,1.28,0.822,0.976,1.08,0.75,-1.56,0.556,0.544,-0.657 (inactive),0.594,-4.04 (inactive),0.582 (inactive),0.0924 (inactive),0.726 (inactive),2.07,0.0268,0.835,1.16,0.305
COC(=O)[C@@]1(Cc2ccc(OC)cc2)[C@H]2c3cc(C(=O)N4CCCC4)n(CCc4c[nH]c5ccc(O)cc45)c3C[C@H]2CN1C(=O)c1ccccc1,0.256,1.23,0.594,0.948,1.16,0.0628,0.623,0.111,0.92,-1.31 (inactive),0.431,-0.759 (inactive),0.34 (inactive),0.587 (inactive),-0.397 (inactive),0.971,0.192,0.132,0.318,-0.229
COc1cc(C(O)C2C=CC3C(=O)N(C)C(=O)C3N2Nc2ccccc2)cc(OC)c1OC (stereo not given),2.78,1.23,1.05,1,0.568,-0.397,0.29,-0.714,1.14,-1.36 (inactive),0.238,0.338 (inactive),-0.426 (inactive),0.246 (inactive),-0.944 (inactive),1.06,0.813,0.892,1.17,-0.153
CCOC(=O)C1=C[C@@H](C(C)(C)C)N(S(=O)(=O)c2ccc(C)cc2)[C@H]1c1cccc2ccccc12,1.15,0.716,0.191,0.896,0.466,-0.195,2.89,0.139,0.437,0.908 (inactive),-0.219,-4.9 (inactive),0.873 (inactive),1.14 (inactive),0.705 (inactive),0.823,0.0421,-0.331,0.406,-0.165
CCCCCCCCCC(O)C1C=CC2C(=O)N(c3ccccc3)C(=O)C2N1Nc1cc(OC)c(OC)c(OC)c1 (stereo not given),0.374,0.675,0.636,0.585,0.0214,-1.09,-0.512,-0.312,0.172,-1.96 (inactive),-0.128,-4.06 (inactive),0.123 (inactive),0.815 (inactive),-0.262 (inactive),0.581,-0.0334,-1.45,-0.241,-0.511
[N-]=[N+]=Nc1ccccc1C[C@]1(C(=O)NCCN2CCOCC2)COC(c2ccc(OCCCO)cc2)=N1,1.34,1.26,0.696,0.649,1.02,1.04,2.08,-0.494,0.607,-2.91 (inactive),0.898,-1.06 (inactive),0.783 (inactive),0.754 (inactive),1.45 (inactive),1.25,0.0497,0.707,1.75,0.0324
[N-]=[N+]=Nc1ccccc1[C@@H]1OC(c2ccc(OCCCO)cc2)=N[C@]1(Cc1ccccc1)C(=O)O,1.87,1.21,0.854,0.803,1.31,0.32,0.506,-0.028,1.09,-9.46 (active),0.343,-0.626 (inactive),0.693 (inactive),1.05 (inactive),-1.43 (inactive),0.723,0.207,0.0692,0.285,-0.0767
